In the library only some 19% were active in any assay of this set; here they are far more common.
IL-1B inflam inh: inflammasome signaling inhibition, IL-1 beta readout | activity change, % at 57.5 µM | AID 743279 | THP-1 LPS/ATP IL-1B secretion, AlphaLISA, 16 h; stronger effect = lower value | 360,000 compounds, 4.7% hits; in the data active = activity change below about -50%; inconclusive = mostly about -30% to -49%
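Secreted IL-1B measured by AlphaLISA bead assay after 16 h compound exposure of THP-1 cells; compounds (final up to 57.5 uM) added 1 h before LPS (250 ng/mL) and ATP (1.25 mM) stimulation; lower signal means less secretion.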
HepG2 tox: kills HepG2 cells in TGF-b inhibitor counter-screen; 410,000 compounds, 0.76% hits; Potency, µM (highest dose often 46.1 µM), most hits filed as cytotoxic; HepG2 CAGA-GFP viability, ATP luminescence, 18 h; AID 588856
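CellTiter-Glo luminescence gave cytotoxicity after 18 hours at 37 degrees C. The cells were HepG2 CAGA-GFP in 1% FBS DMEM, stimulated with 500 pg/mL TGF-beta after compound addition. %Activity was normalised to no-cell wells (complete cell-killing) and DMSO (no toxicity), and curves were fitted and classified.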
DT40 TDP1 no CPT: qHTS for Inhibitors of human tyrosyl-DNA phosphodiesterase 1 (TDP1): qHTS in cells in absence of CPT | 420,000 compounds, 15% hits | DT40 Tdp1-/- hTDP1 cells, no CPT, ATP luminescence, 48 h | AID 686978, 2013 | Potency, µM (top dose mostly 46.2 µM), actives largely listed as inhibitors; also: nearly all actives have a fitted effect of over 55% in size
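Chicken DT40 Tdp1-/- cells stably complemented with human TDP1 were seeded at 400 cells/well with DMSO in place of 20 nM camptothecin. After compound pinning, cells grew at least 48 hr at 37 °C; viability read by CellTiter-Glo luminescence.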
TDP1 inh: inhibitors of human tyrosyl-DNA phosphodiesterase TDP1; Q9NUW8; recombinant TDP1, AlphaScreen DNA substrate cleavage; Potency, µM (highest dose often 130 µM), hits mostly inhibitors; 350,000 compounds, 0.28% hits; AID 485290; also: nearly all actives have a fitted effect of over 40% in size
Target sequence (Q9NUW8 whole entry, looked up): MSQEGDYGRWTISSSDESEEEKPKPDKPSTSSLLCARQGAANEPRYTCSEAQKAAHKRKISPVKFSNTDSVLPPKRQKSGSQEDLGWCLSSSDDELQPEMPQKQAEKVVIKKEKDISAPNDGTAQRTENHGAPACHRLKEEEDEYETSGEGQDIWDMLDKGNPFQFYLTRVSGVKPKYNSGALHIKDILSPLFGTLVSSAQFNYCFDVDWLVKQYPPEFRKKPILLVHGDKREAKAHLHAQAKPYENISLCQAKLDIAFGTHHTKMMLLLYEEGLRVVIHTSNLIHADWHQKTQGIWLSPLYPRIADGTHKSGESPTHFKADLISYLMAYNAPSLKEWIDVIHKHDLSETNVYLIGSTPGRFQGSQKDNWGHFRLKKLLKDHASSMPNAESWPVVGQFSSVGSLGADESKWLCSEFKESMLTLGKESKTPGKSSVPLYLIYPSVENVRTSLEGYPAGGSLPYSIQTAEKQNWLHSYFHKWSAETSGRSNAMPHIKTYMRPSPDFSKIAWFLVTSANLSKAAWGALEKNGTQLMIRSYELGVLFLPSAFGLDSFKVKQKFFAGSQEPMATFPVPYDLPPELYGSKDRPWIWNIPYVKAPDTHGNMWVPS
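Tdp1 1 nM final; 15 min RT w/ cpd; substrate 15 nM, 5 min; beads 10 ug/ml, 10 min; AlphaScreen read. Neg ctrl: no enzyme.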
DT40 TDP1 CPT: DT40-hTDP1 cell growth loss with CPT; chicken DT40 Tdp1-/-;hTDP1 cells + 20 nM CPT, ATP luminescence, 48 h; Potency, µM (series often up to 46.2 µM), actives largely listed as inhibitors; 420,000 compounds, 12% hits; AID 686979; also: nearly all actives have a fitted effect of over 55% in size
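Chicken DT40 Tdp1-/- cells stably complemented with human TDP1 were seeded at 400 cells/well in medium containing 20 nM camptothecin, exposed to pin-transferred compounds, and grown at 37 °C for at least 48 hr. Viability was read as ATP luminescence.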
TGFb inhibitor: blocks TGF-b signaling. HepG2 CAGA-GFP TGF-b/SMAD3 reporter, GFP fluorescence, 18 h; TGF-beta stimulated, 500 pg/mL final. Potency, µM (doses to about 46.1 µM), most hits filed as inhibitors. 410,000 compounds, 1.2% hits. AID 588855; also: nearly all actives have a fitted effect of over 65% in size
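Read-out: total well GFP (ex488/em500-530) summed from mean per-cell fluorescence. Cells: HEPG2 CAGA-GFP, 1% FBS DMEM, 18 h at 37 degrees C with 500 pg/mL final TGF-beta. Unstimulated wells served as the full-inhibition control; stimulated DMSO wells = 0%.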
Hits are given with their value; - = inactive; ? = inconclusive; . = no result shown; ! = not active in a repeat; [ ] = dose if it differs, or a comment. Unless noted, calls follow the shape of the dose curve; as a rule, active = well fitted curve in the direction sought with a large enough effect; inconclusive = small, poorly fitted or top-dose-only effect, or another doubt; inactive = no such curve, though single readings can be large; an effect the other way counts as inactive or inconclusive.

SMILES	IL-1B inflam inh	HepG2 tox	DT40 TDP1 no CPT	TDP1 inh	DT40 TDP1 CPT	TGFb inhibitor
Cc1nnc(NC(=O)CSc2nnc(CC(=O)Nc3ccccc3F)n2C)s1	-	-	-	-	-	-
CCOC(=O)c1cc(-c2ccccc2)n(CC(=O)Nc2ccccc2OCC)c1C	.	-	9.2µM	-	-	-
COc1ccc(Cn2c(C(=O)O)c(CNCC(C)c3ccccc3)c3ccc(OC)cc32)cc1 (centres undefined)	.	-	23µM	-	?	-
COc1cccc(C2CC(c3cccs3)=NN2S(C)(=O)=O)c1 (centres undefined)	-	-	-	-	-	-
COc1ccc(-c2ccc(SCC(=O)NCc3ccc4c(c3)OCO4)nn2)cc1OC	-94.9	-	29.1µM	-	?	-
CNC(=S)NNC(=O)c1cc(C(C)(C)C)nn1Cc1ccc(F)cc1	-	-	16µM	-	?	-
O=C1OCCN1c1c(-c2ccccc2)c(N2CCOCC2)nc2ccccc12	-	-	14.6µM	.	11.6µM	-
O=C(O)Cn1nnc(COc2ccccc2)n1	-	-	-	-	-	-
CCOc1ccc(CN(C)C(=O)CNC(=O)C2CCCCC2)cc1	-	-	-	.	-	-
Cc1ccc(NC(=O)C(NC2CCCc3ccccc32)c2ccccc2)cc1Cl (centres undefined)	-	-	18µM	-	2.9µM	-
CCOc1ccc(Nc2cc(C(=O)NCc3ccccc3Cl)c3ccccc3n2)cc1	.	-	?	-	10.3µM	-
Cc1cccc(Cn2c(CNS(=O)(=O)c3ccc(C(C)C)cc3)nc3cccnc32)c1	.	-	15µM	-	?	?
Cc1cccc(N2CCN(C(=O)CCCCCn3c(=S)[nH]c4ccc(N5CCOCC5)cc4c3=O)CC2)c1C	-	-	6.5µM	-	16µM	?
NS(=O)(=O)c1ccc(NC(=O)COC(=O)CN2C(=O)C3CC=CCC3C2=O)cc1 (centres undefined)	-	-	-	-	-	-
CCN(CC)CCn1nc(C)nc1-c1ccccc1O	-	-	-	-	-	-
CC(=O)Nc1ccccc1-c1nc2ccc(C(=O)N3CCN(c4cc(C)ccc4C)CC3)cc2[nH]c1=O	-	-	15µM	-	?	-
NC(N)=NCCC[C@H](NC(=O)CNC(=O)c1ccccc1)C(=O)Nc1cc(C(F)(F)F)ccc1Cl	.	.	.	-	.	.
COC(=O)c1ccc(C(NC(=O)OCc2ccccc2)/C(F)=C/[C@@H](C)C(=O)NCc2nc3ccccc3s2)cc1 (some centres undefined)	.	.	.	-	.	.
CN1CCN(C(=O)c2ccc3c(c2)N(Cc2c(F)cccc2Cl)C(=O)c2ccccc2S3)CC1	.	-	23µM	-	?	?
CC1CC(C)CN(S(=O)(=O)c2ccc(C(=O)Nc3nnc(-c4cccs4)o3)cc2)C1 (centres undefined)	-	-	5.01µM	-	6.31µM	-
CC(C)(C)c1cc[n+](C2=C([O-])c3ccccc3C(=O)/C2=N\S(=O)(=O)c2cccs2)cc1	-87.8	4.47µM	4.61µM	-	2.31µM	2.82µM
O=C(CSCC(=O)N1CCOCC1)Nc1nc(-c2ccc3c(c2)OCO3)cs1	-	-	-	-	-	-
COc1ccc2cc(/C=C/C(=O)c3ccco3)c(Cl)nc2c1	.	.	.	-	.	.
CCOC(=O)c1c(C)n(-c2ccccc2)c2ccc(OC(=O)c3ccccc3)cc12	.	-	16µM	-[12.3 µM]	?	-
COC(=O)c1nnn(CC(=O)Nc2c(C)cccc2C)c1N	.	-	-	-	-	-
SMILES	IL-1B inflam inh	HepG2 tox	DT40 TDP1 no CPT	TDP1 inh	DT40 TDP1 CPT	TGFb inhibitor
CCCCC[C@H](C)N1C[C@@H](COCc2ccccc2)Oc2cc(N3CC[C@H](N(C)C)C3)ccc2S1(=O)=O	-50.1	.	?	.	?	.
CCOc1ncccc1C(=O)OCC(=O)Nc1ccc(C)c(S(=O)(=O)N(C)C)c1	-	-	-	-	-	-
COc1ccc2c(c1)CC(C(=O)NCCN1CCN(c3ccccc3F)CC1)CO2 (centres undefined)	.	-	?	-	?	-
COc1cc(CC2C(=O)OCC2C(=O)c2ccc3c(c2)OCO3)cc(OC)c1OC (centres undefined)	-	-	-	.	-	-
Cc1ccc(N=C2NC(=O)/C(=C\c3ccco3)S2)cc1	-	-	?	-	-	-
COc1cc(S(=O)(=O)Nc2ccc3c(c2)C(=O)N(C)C3=O)ccc1NC(C)=O	-	-	-	-	-	-
Cc1ccc(S(=O)(=O)N2CCN(c3nc(-c4cccs4)nc4ncccc34)CC2)cc1	.	-	?	.	?	-
CCSc1ncc(Cl)c(C(=O)Nc2c(C(=O)Nc3ccc(Cl)cc3)oc3ccccc23)n1	.	-	-	-	-	.
COc1cccc(-c2ccc3c(c2)C2CC3CCN2C(C)=O)c1 (centres undefined)	-	-	?	.	-	-
O=C(Cn1ncc2c([nH]c3ccccc32)c1=O)N1CCN(c2ccc(F)cc2)CC1	-	-	-	-	-	-
CS(=O)(=O)Nc1cccc(-c2cc(F)c(S(=O)(=O)N3CCN(S(=O)(=O)c4ccc5c(c4)OCCO5)CC3)cc2F)c1	.	.	.	-	.	.
Cc1ccc(S(=O)(=O)N(CC(O)Cn2c3ccccc3c3ccccc32)c2cccc(C(=O)N(C)C)c2)cc1 (centres undefined)	.	-	.	.	.	?
COc1ccc(NC(=O)CN2CCC(C(=O)c3ccc(F)cc3)CC2)c(OC)c1	-	-	21µM	-	?	-
O=C(NCCc1ccc(Cl)cc1Cl)c1cncc(Br)c1	-	-	-	.	-	-
Cc1ccc(C(C)C)c(OCCCn2c(=O)oc3ccc(C)cc32)c1	.	-	16µM	-	?	?
CC(C)CCNC(=O)C1CCN(c2nc3ccc(Cl)cc3[nH]2)CC1	.	-	?	-	?	-
CCCOc1ccc(F)cc1-c1cc(C(=O)NCc2cccs2)[nH]n1	?	-	7.3µM	.	23µM	?
O=C(CCN1C(=O)c2ccccc2C1=O)N1CCN(c2ccccc2)CC1	-	-	-	-	-	-
COC(C/C=C/[C@H](O)[C@@H](C)OCc1ccccc1)OC	-	-	-	.	-	-
CCOC(=O)c1cccc(Nc2cc(-c3ccccc3)ncn2)c1	.	-	14.6µM	-	14.6µM	-
CC/C(=C(\c1ccccc1)c1ccc(OCCN(C)C)cc1)c1ccccc1	-72!	-	18µM	-	21µM	?
